# ssDAF12 agonist: activates DAF-12 receptor from parasite S. stercoralis. HEK293 ssDAF-12/GRIP1 lit1-tk-luc reporter, luminescence; % of 3 µM dafachronic acid response. activation, % at 6.8 µM. 370,000 tested, 1% active. AID 652126;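 active means activation above the mean over all tested compounds plus 3 SD, cut at about 0.9% in these data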;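 further: 0% = DMSO-only wells and 100% = 3 µM delta7-dafachronic acid wells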
# DAX1 inh-1: inhibitors of DAX1 repression of SF-1 activated StAR promoter. HEK293T StAR-luciferase reporter, SF-1/DAX-1 repression relief. inhibition, % at 6.8 µM. 370,000 tested, 1.1% active. AID 652010;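 active means inhibition above the mean over all tested compounds plus 3 SD, cut at about 3.6% in these data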;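 further: 0% = DAX-1 cells with DMSO and 100% = cells lacking DAX-1 with DMSO; higher inhibition means more luminescence from relief of DAX-1 repression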
# hgDAF-12 ag: hgDAF-12 agonism, primary luciferase screen | HEK293 GAL4-hgDAF12 UAS-luciferase reporter, agonist luminescence; normalized to butyrate control | activation, % at 6.8 µM | 370,000 tested, 1.8% active | AID 687014;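 active means activation above a cutoff set at the mean of all screened compounds plus 3 SD, cut at about 10% in these data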;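 further: 0% = DMSO wells and 100% = sodium butyrate wells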
# DAX1 inh-2: NR0B1 (DAX1) inhibition. P51843. HEK293 Gal4-DAX1 luciferase reporter, luminescence. inhibition, % at 6.75 µM. 340,000 tested, 0.99% active. AID 504766;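 active means inhibition above the mean over all tested compounds plus 3 SD, cut at about 4.2% in these data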;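 further: 0% = DAX1-transfected cells with DMSO and 100% = empty-vector control cells with DMSO; inhibition shows as a rise in luminescence from relieved DAX1 repression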
# Target sequence (P51843 207-470 limits assumed): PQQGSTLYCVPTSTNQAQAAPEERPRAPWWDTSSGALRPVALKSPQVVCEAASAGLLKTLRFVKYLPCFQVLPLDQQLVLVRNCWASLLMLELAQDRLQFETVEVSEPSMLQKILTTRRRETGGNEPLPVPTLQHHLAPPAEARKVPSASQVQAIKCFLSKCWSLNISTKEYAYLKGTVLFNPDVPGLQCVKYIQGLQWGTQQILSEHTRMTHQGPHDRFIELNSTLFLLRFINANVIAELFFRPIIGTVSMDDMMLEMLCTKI
# hcDAF-12 act: activators of H. contortus DAF-12 nuclear receptor; HEK293 hcDAF-12 lit1-tk-luc reporter, luminescence; 0% DMSO, 100% Δ7-dafachronic acid; 370,000 tested, 1.4% active; activation, % at 6.8 µM;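 active means activation above the mean of all tested compounds plus 3 SD, cut at about 5.5% in these data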;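 further: 100% = response to 3 µM Δ7-dafachronic acid high control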
# LXR ag: activates human LXR-beta, counter-screen for hcDAF-12 agonists | shares compounds with hcDAF-12 act | HEK293 Gal4-LXR tk-luc reporter, luminescence, 24 h; normalized: DMSO 0%, positive control 100% | activation, % at 6.8 µM | 3,400 tested, under 10 active | AID 743027;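 active means mean percent activation of the reporter above a cutoff set as the average over tested compounds plus their standard deviation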
# hcDAF12 conf: hcDAF-12 agonism, confirmation assay. shares compounds with hcDAF-12 act. HEK293 hcDAF-12 lit1-tk-luc reporter, luminescence; % of Δ7-dafachronic acid response. activation, % at 6.8 µM. 3,400 tested, 61% active;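 active means mean activation across triplicate tests above the threshold derived from the earlier primary screen, cut at about 5.5% in these data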;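 further: 0% = DMSO only wells and 100% = 3 µM Δ7-dafachronic acid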
# hgDAF12 ag: confirmation of H. glycines DAF-12 agonists; shares compounds with hgDAF-12 ag; HEK293 GAL4-hgDAF12 luciferase reporter, agonist mode; percent of butyrate response; activation, % at 6.8 µM; 3,300 tested, 80% active;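 active means mean activation over triplicate wells above the hit cutoff derived from the earlier primary screen, cut at about 11% in these data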;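 further: 0% = DMSO low control and 100% = 2 mM sodium butyrate high control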
# LXRb DAF12 ctr: activates human LXR-beta, counter-screen for DAF-12 agonists. shares compounds with hgDAF-12 ag. activation, % at 6.8 µM. 3,300 tested, under 10 active. HEK293 Gal4-LXR luciferase reporter, 24 h;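 active means mean activation of the triplicate above a set limit carried over from the primary screen, none filed active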
# * marks the source's active call; other numbers are inactive results; / = not tested or not shown. In the library only some 4.1% were active in any assay of this set; here they are far more common.
SMILES,ssDAF12 agonist,DAX1 inh-1,hgDAF-12 ag,DAX1 inh-2,hcDAF-12 act,hgDAF12 ag,LXRb DAF12 ctr,others
CCc1cc(OC)c(CCN)cc1OC,0,0,0,/,-2,/,/,
Cc1ccc(/C=C2\C(=O)NC(=S)N(c3ccccc3F)C2=O)s1,-2,0,-1,1,1,/,/,
O=C(c1cc2c(s1)-c1ccccc1OC2)N1CCC2(CC1)OCCO2,0,0,14*,3,3,19*,1,
COc1ccc(CN2Cc3cc(-c4ccc(OC)cc4)ccc3-n3nncc3C2)cc1,-1,-2,14*,/,2,3,0,
C[C@H]1CCCC(=O)CCC/C=C/c2cc(O)cc(O)c2C(=O)O1,-2,-1,-7,1,-4,/,/,
O=C(NCCN1CCC2(CC1)C(=O)NCN2c1ccccc1)c1ccc(Cl)c(Cl)c1,-1,1,3,/,0,/,/,
Clc1ccc2sc(C3CCNCC3)nc2c1,0,1,16*,2,2,8,0,
N#CC1c2ccccc2-n2nncc2CN1C(=O)c1cccnc1 (stereo unspecified),0,-1,0,/,-1,/,/,
COc1ccc(-c2cc(=O)c3c(OC)c(OC)c(OC)cc3o2)cc1,-2,-2,0,-3,-4,/,/,
Cc1ccc(-c2nc(N3CCOCC3)s[n+]2-c2ccccc2)cc1,1.5*,4.0*,15*,1,12*,8,1,LXR ag=1;hcDAF12 conf=5
CN1OC[C@@H]2CN3C4(C[C@@H]21)c1ccccc1C3(c1ccccc1)c1ccccc14,-1,0,-3,/,-1,/,/,
COc1ccccc1/C=N/N=C(/N)N[N+](=O)[O-],-2,0,16*,0,0,1,0,
Cc1cc(N=Nc2ccccc2C)ccc1N,0,2,15*,6.0*,4,13*,1,
COc1cc(/C=C2/C(=O)NC(=O)N(c3ccccc3)C2=O)ccc1O,0,0,2,2,7.0*,/,/,LXR ag=0;hcDAF12 conf=1
Brc1csc(N2CCNCC2)n1,-1,/,-1,/,-1,/,/,
Cc1ccc(OCCOc2cccc(C=C3C(=O)NC(=O)NC3=O)c2)cc1,1.1*,3,12*,-3,6.6*,/,/,LXR ag=1;hcDAF12 conf=7.3*
OC1CN2CCCC(O)C2C1O (stereo unspecified),-1,0,2,/,1,/,/,
NC(Cc1ccccc1)[P+](=O)O (stereo unspecified),-1,-1,-1,/,-1,/,/,
Cc1ccc(-c2nc3ccc(Cl)cc3n2OC(=O)N(C)C)cc1,0,2,14*,1,5,12*,1,
CCC(=Nc1ccc(OC)cc1OC)c1c(O)n(C)c(=O)n(C)c1=O,-1,-2,-2,0,-1,/,/,
COc1ccc(-n2nc(C(=O)NCC(=O)N3CCC4(CC3)OCCO4)c3ccccc3c2=O)cc1Cl,1,1,14*,3,6.6*,12*,0,LXR ag=0;hcDAF12 conf=4
CN1C2(C)c3ccccc3C1(c1ccccc1)c1ccccc12,-1,-1,-3,/,0,/,/,
NC(Cc1nc2ccccc2[nH]1)c1ccc(Cl)cc1 (stereo unspecified),1,3,14*,3,5,15*,0,
Nc1cc(C(=O)Nc2ccccc2F)ccc1N1CC2CC(C1)c1cccc(=O)n1C2 (stereo unspecified),-1,1,3,0,7.0*,/,/,LXR ag=0;hcDAF12 conf=0

# Screens: PubChem BioAssay, The Scripps Research Institute Molecular Screening Center
